Measurements as given in PubChem BioAssay AID1159580 (chemical genetic matrix, 2015).
About 2,000 (36%) of roughly 5,500 compounds were called active. Not shown: some 18% with an inconclusive outcome. Cut-off read from the data, not from the text of the source: active = normalized growth mostly below about 0.91 (no sharp cut-off); inconclusive = no clear call, values can overlap the other calls; inactive = mostly above about 0.92. Some of the results follow.

Assay: chemical genetic growth profiling, strain panel (AID 1159580);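 note: tested at 20 µM; growth read once vehicle control cultures reached saturation at 30 °C; 1 = growth at the plate median or of vehicle wells; lower values mean less growth of the strain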
Conditions: S. cerevisiae deletion strains, growth OD
[1] = locus YAL013W, strain DEP1, active compounds read low
[2] = locus YDR150W, strain NUM1, active compounds read low
[3] = locus YJR075W, strain HOC1, active compounds read low
[4] = locus YMR307W, strain GAS1, active compounds read low
[5] = locus YPL241C, strain CIN2, active compounds read low
[6] = locus YDL101C, strain DUN1, active compounds read low
[7] = locus YHR030C, strain SLT2, active compounds read low

Measured: normalized growth

COc1ccc(NC(=O)/C=C/c2ccc(Cl)cc2)cc1
inactive: [1] 0.992 | locus YAL040C, strain CLN3, active compounds read low 0.958 | locus YCL061C, strain MRC1 (second series), active compounds read low 1 | [2] 1 | locus YDR363W, strain ESC2, active compounds read low 1.01 | locus YER002W, strain NOP16, active compounds read low 0.956 | locus YGR229C, strain SMI1, active compounds read low 0.986 | [3] 0.98 | [4] 1.02 | locus YNL175C, strain NOP13, active compounds read low 0.966 | locus YNL197C, strain WHI3, active compounds read low 0.977 | locus YNL224C, strain SQS1, active compounds read low 1 | locus YOR083W, strain WHI5 (second series), active compounds read low 0.961 | [5] 1.01

COC(=S)Nc1cc(Cl)cc(Cl)c1
active: locus YDR477W, strain SNF1, active compounds read low 0.685 | locus YER123W, strain YCK3, active compounds read low 0.608 | locus YER133W, strain GLC7, active compounds read low 0.559 | locus YGR040W, strain KSS1, active compounds read low 0.662 | locus YGR092W, strain DBF2, active compounds read low 0.452 | [7] 0.577 | locus YHR079C, strain IRE1, active compounds read low 0.499 | locus YJL157C, strain FAR1, active compounds read low 0.679 | locus YKL067W, strain YNK1, active compounds read low 0.704 | locus YKL203C, strain TOR2, active compounds read low 0.697 | locus YLR113W, strain HOG1, active compounds read low 0.458 | locus YLR403W, strain SFP1, active compounds read low 0.569 | locus YML070W, strain DAK1, active compounds read low 0.644 | locus YMR205C, strain PFK2 (second series), active compounds read low 0.747 | locus YNL183C, strain NPR1, active compounds read low 0.544 | locus YNL307C, strain MCK1 (second series), active compounds read low 0.599 | locus YOL136C, strain PFK27, active compounds read low 0.648 | locus YPL031C, strain PHO85, active compounds read low 0.564 | locus YPL153C, strain RAD53, active compounds read low 0.588 | locus YPL204W, strain HRR25, active compounds read low 0.567 | locus YPL256C, strain CLN2, active compounds read low 0.627
inactive: locus YAR019C, strain CDC15, active compounds read low 0.938 | locus YBL105C, strain PKC1, active compounds read low 0.94 | locus YBR135W, strain CKS1, active compounds read low 0.935 | locus YBR136W, strain MEC1, active compounds read low 0.94 | locus YBR160W, strain CDC28, active compounds read low 0.935 | locus YDL017W, strain CDC7, active compounds read low 0.938 | locus YDL028C, strain MPS1, active compounds read low 0.939 | [6] 0.949 | locus YDL108W, strain KIN28, active compounds read low 0.943 | locus YDL132W, strain cdc53, active compounds read low 0.95 | locus YDL214C, strain PRR2, active compounds read low 0.702 | locus YDR052C, strain DBF4, active compounds read low 0.935 | locus YDR054C, strain cdc34, active compounds read low 0.959 | locus YDR226W, strain ADK1, active compounds read low 0.921 | locus YFL009W, strain cdc4, active compounds read low 0.912 | locus YFL029C, strain CAK1, active compounds read low 0.919 | locus YFR003C, strain YPI1, active compounds read low 0.941 | locus YFR019W, strain FAB1, active compounds read low 0.828 | locus YFR028C, strain CDC14, active compounds read low 0.966 | locus YGR052W, strain FMP48, active compounds read low 0.698 | locus YHR082C, strain KSP1, active compounds read low 0.633 | locus YHR205W, strain SCH9, active compounds read low 0.659 | locus YIL147C, strain SLN1, active compounds read low 0.929 | locus YJL095W, strain BCK1, active compounds read low 0.584 | locus YJL128C, strain PBS2, active compounds read low 0.935 | locus YJR016C, strain ILV3, active compounds read low 0.925 | locus YJR066W, strain TOR1 (second series), active compounds read low 0.653 | locus YJR066W, strain TOR1, active compounds read low 0.604 | locus YKL048C, strain ELM1, active compounds read low 0.816 | locus YKL101W, strain HSL1, active compounds read low 0.762 | locus YKL193C, strain SDS22, active compounds read low 0.919 | locus YLR133W, strain CKI1, active compounds read low 0.742 | locus YMR001C, strain CDC5, active compounds read low 0.935 | locus YMR277W, strain FCP1, active compounds read low 0.932 | locus YNL006W, strain LST8, active compounds read low 0.936 | locus YNL020C, strain ARK1, active compounds read low 0.727 | locus YNL161W, strain CBK1, active compounds read low 0.934 | locus YNL207W, strain RIO2, active compounds read low 0.927 | locus YNL222W, strain SSU72, active compounds read low 0.933 | locus YOL078W, strain AVO1, active compounds read low 0.923 | locus YOR061W, strain CKA2, active compounds read low 0.719 | locus YOR119C, strain RIO1, active compounds read low 0.746 | locus YOR231W, strain MKK1, active compounds read low 0.585 | locus YOR329C, strain SCD5, active compounds read low 0.929 | locus YPL209C, strain IPL1, active compounds read low 0.935 | locus YPR025C, strain CCL1, active compounds read low 0.936 | locus YPR106W, strain ISR1, active compounds read low 0.927 | locus YPR111W, strain DBF20, active compounds read low 0.96 | strain NNK1, active compounds read low 0.936 | strain TSCII, active compounds read low 0.913

COC(=O)c1cc(OC)c(OC)cc1NC(=O)Nc1cc(Cl)cc(Cl)c1
inactive: [1] 0.991 | locus YBR229C, strain ROT2, active compounds read low 0.998 | [6] 1.02 | locus YDL134C, strain PPH21, active compounds read low 0.979 | [2] 0.916 | locus YEL061C, strain CIN8, active compounds read low 1.02 | locus YGR078C, strain PAC10, active compounds read low 1.01 | [7] 0.868 | locus YHR087W, strain rtc3, active compounds read low 1.02 | locus YJL187C, strain SWE1, active compounds read low 1.03 | locus YJR043C, strain POL32, active compounds read low 0.959 | [3] 0.982 | locus YKL190W, strain CNB1, active compounds read low 1.01 | locus YLR039C, strain RIC1, active compounds read low 1.01 | locus YLR058C, strain SHM2 (second series), active compounds read low 1.01 | locus YLR085C, strain ARP6, active compounds read low 0.973 | locus YLR262C, strain YPT6, active compounds read low 0.972 | locus YML094W, strain GIM5, active compounds read low 0.998 | locus YMR219W, strain ESC1, active compounds read low 1.02 | locus YMR263W, strain SAP30, active compounds read low 0.978 | [4] 1.05 | locus YNL153C, strain GIM3, active compounds read low 1.02 | locus YNL298W, strain CLA4 (second series), active compounds read low 0.969 | locus YNL322C, strain KRE1, active compounds read low 1.02 | locus YNR030W, strain Alg12, active compounds read low 0.978 | locus YOL006C, strain TOP1, active compounds read low 1.05 | locus YPL055C, strain LGE1, active compounds read low 1.08 | [5] 0.998 | locus YPR135W, strain CTF4, active compounds read low 0.926
